# Screening data deposited in PubChem by National Center for Advancing Translational Sciences (NCATS).
# In the library only some 1.3% were active in any assay of this set; here they are far more common.
# TRPV1 agonist: human TRPV1 agonism. AID 540275. activation, % at 8.33 µM. Q8NER1. 320,000 tested, 0.19% active. TRPV1-expressing cells, Fluo-8 calcium influx, agonist mode; in the data active = activation above about 80%; inconclusive = between about 30% and that limit; also: 0% is about no effect
# Target sequence (Q8NER1 whole entry, looked up): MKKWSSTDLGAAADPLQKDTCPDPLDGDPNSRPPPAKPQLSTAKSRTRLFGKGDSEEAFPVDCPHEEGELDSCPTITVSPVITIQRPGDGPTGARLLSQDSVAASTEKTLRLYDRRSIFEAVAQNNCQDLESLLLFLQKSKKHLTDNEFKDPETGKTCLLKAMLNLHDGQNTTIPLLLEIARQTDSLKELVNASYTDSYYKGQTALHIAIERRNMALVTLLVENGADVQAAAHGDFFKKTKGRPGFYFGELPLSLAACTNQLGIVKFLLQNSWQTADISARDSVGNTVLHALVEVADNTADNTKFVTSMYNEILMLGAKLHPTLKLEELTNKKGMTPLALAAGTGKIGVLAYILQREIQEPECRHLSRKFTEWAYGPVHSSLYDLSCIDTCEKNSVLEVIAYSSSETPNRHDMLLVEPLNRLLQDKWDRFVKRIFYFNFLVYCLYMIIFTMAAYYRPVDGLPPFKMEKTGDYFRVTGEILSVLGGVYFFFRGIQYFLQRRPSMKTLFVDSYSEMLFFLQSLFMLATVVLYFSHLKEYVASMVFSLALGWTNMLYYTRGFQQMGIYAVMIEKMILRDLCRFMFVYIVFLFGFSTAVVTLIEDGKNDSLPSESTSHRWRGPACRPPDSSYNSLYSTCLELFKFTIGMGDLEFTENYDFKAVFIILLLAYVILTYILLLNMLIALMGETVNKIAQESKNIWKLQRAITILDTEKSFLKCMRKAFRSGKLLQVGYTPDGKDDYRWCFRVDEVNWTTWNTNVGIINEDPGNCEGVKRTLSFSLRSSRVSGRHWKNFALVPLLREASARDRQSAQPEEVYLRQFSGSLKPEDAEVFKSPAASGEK
#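 TRPV1-expressing cells were cultured overnight at 35.5C and loaded with Fluo-8 calcium dye for 40 to 90 min at room temperature. After a 10 s baseline, compound was added and calcium influx was read kinetically for 3 min (ex 480/em 520 nm).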
# TRPV1 PAM: potentiators of human vanilloid receptor 1 (TRPV1). Q8NER1. TRPV1-expressing cells, Fluo-8 calcium influx, capsaicin EC20 potentiation. 320,000 tested, 0.02% active. potentiation, % at 8.33 µM; in the data active = potentiation above about 80%; inconclusive = between about 30% and that limit; also: 0% is about no effect
#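 TRPV1-expressing cells were cultured overnight at 35.5C and loaded with Fluo-8 calcium dye for 40 to 90 min at room temperature. After a 10 s baseline, compound was added and calcium influx was read kinetically for 3 min (ex 480/em 520 nm).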
# KCNH2 WT inh: KCNH2 (human, wildtype) channel inhibition; Q12809; U2OS, BacMam KCNH2, thallium flux FluxOr; active compounds read low; activity change, % at 1.84 µM; 340,000 tested, 0.37% active; AID 720551;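 active = maximum activity change below -70%; inconclusive = maximum activity change between -70% and -50%; inactive = maximum activity change above -50%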; also: % is scaled to controls: 0 for no effect and ±100 for the full control effect
#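 U2OS cells were transduced with wild-type KCNH2 virus (2.03 x 10^8 / mL) for 4 h at room temperature, then cultured overnight at 37 C. Thallium flux was read with FluxOr dye. Rate constants were normalized to DMSO controls.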
# TRPML1 agonist: agonists of human TRPML1 channel | TRPML1-expressing cells, Ca2+ dye fluorescence, FDSS | activation, % (no concentration beside the values) | 410,000 tested, 0.12% active | Q9GZU1; in the data active = activation above about 50%; inconclusive = mostly about 30% to 49%; also: 0% is about no effect
#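 Calcium fluorescence on an FDSS kinetic reader gave the read-out. Tet-induced TRPML1-DL cells were plated overnight, dye-loaded (Ca8 with quencher, 45-90 min, room temperature, dark), then read 110 s after compound addition, and again 110 s after 4uM final 54-4 (EC80).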
# KCNH2 3.1 block: KCNH2 3.1 (human) potassium channel inhibition; AID 720553; U2OS KCNH2 3.1, thallium flux FluxOr; active compounds read low; activity change, % (tested at about 1.8 µM); 340,000 tested, 0.95% active;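 active = maximum activity change below -70%; inconclusive = maximum activity change from -70% to -50%; inactive = maximum activity change above -50%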;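 also: thallium influx rate constant from kinetic fluorescence after stimulation buffer; % is scaled to controls: 0 for no effect and ±100 for the full control effect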
#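 Kinetic fluorescence (2 min after stimulation buffer) measures Tl+ influx through KCNH2 3.1 expressed by viral transduction in U2OS cells; the rate constant is normalized against DMSO controls serving as positive and negative references.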
# TRPML1 inh: blocks the human TRPML1 channel; TRPML1-inducible cells, Ca2+ dye fluorescence, FDSS; active compounds read low; inhibition of EC80 agonist-evoked calcium signal; AID 624415; activity change, negative = inhibition, % (no concentration beside the values); Q9GZU1; 390,000 tested, 0.02% active; in the data active = activity change below about -50%; inconclusive = between about -30% and that limit;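 also: stimulus is agonist 54-4 at its EC80 concentration; % is scaled to controls: 0 for no effect and ±100 for the full control effect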
#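 Tet-induced TRPML1-DL cells loaded with Ca8 no-wash calcium dye were read kinetically on FDSS. Compound addition was followed by EC80 agonist 54-4 (4 uM final); inhibition was read over 110 s.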
# An asterisk follows results filed as active; ? = inconclusive; . = no result given.
SMILES,TRPV1 agonist,TRPV1 PAM,KCNH2 WT inh,TRPML1 agonist,KCNH2 3.1 block,TRPML1 inh
COc1ccc(C2/C(=C(/O)c3ccccc3)C(=O)C(=O)N2c2ccccn2)cc1OC (configuration not stated),-0.3,2.6,-1.2,-0.5,-12.9,-4.5
CCN(CC)c1ccc(/C=C/c2ccnc3ccccc23)cc1,.,.,.,54.4*,.,.
Cc1ccc(C)c(NC(=O)C(OC(=O)c2ccc(NC(=O)CC#N)cc2)c2ccccc2)c1 (configuration not stated),2.0,-3.4,-0.3,-0.6,-70.8*,-16.7
CN(C)c1ccc(C2/C(=C(/O)c3ccc(Br)cc3)C(=O)C(=O)N2C)cc1 (configuration not stated),-8.0,7.2,-1.5,-0.2,-175.8*,67.9
CC(C)(C)c1ccc(C(=O)NC(=S)NNC(=O)c2cccs2)cc1,?,-19.9,-2.1,74.0*,12.1,-16.2
O=C(CCC1CCN(C(=O)c2cc(C(F)(F)F)ccc2Cl)CC1)NC1CC1,17.6,12.4,5.0,1.5,-115.5*,-5.6
CCCOc1cc(N(CC)CC)ccc1/C=C(/C#N)c1nc2ccc(C)cc2[nH]1,?,-9.6,-18.3,?,-42.1,31.5
OCCC1CN(CC(c2ccccc2)c2ccccc2)CCN1C1CCCC1 (configuration not stated),4.1,-3.6,2.4,1.6,-75.3*,-19.5
COc1ccc(-c2c(C)c3ccc(O)cc3oc2=O)cc1OC,-2.4,3.1,0.9,0.7,6.6,8.3
O=C1CCC/C(=N/NC(=O)c2sc3ccccc3c2Cl)C1,23.1,15.3,-10.3,58.2*,-1.9,-7.1
Cc1ccc(-c2c(C(=O)N/N=C/c3ccoc3)nnn2-c2nonc2N)cc1,87.5*,-9.9,2.8,0.2,-5.5,1.4
CC(=O)Nc1ccc(S(=O)(=O)N2CCc3ccccc3C2)cc1,-3.8,7.0,-3.6,1.4,15.7,-15.9
CC1CN(C)C(C)C/C1=N\Oc1ccc([N+](=O)[O-])cc1 (configuration not stated),-1.3,0.2,-14.5,0.4,-88.0*,21.2
Cc1c(C(=O)NC(C)c2ccncc2)oc2ccccc12 (configuration not stated),?,-46.7,-6.6,0.2,-108.8*,3.2
Cc1cccc(N2CCN(CC(O)COc3ccccc3)CC2)c1 (configuration not stated),.,.,41.8,1.1,-1.7,5.4
CC(OC(=O)c1nc(-c2ccccc2)n(-c2ccccc2)n1)C(=O)Nc1cc(Cl)cc(Cl)c1 (configuration not stated),-0.9,-3.3,-141.9*,0.0,-43.9,12.3
COc1ccc2nccc(/C=C/c3ccc(N(C)C)cc3)c2c1,.,.,.,10.4,.,.
COc1ccc(CCNC(=O)CCc2ccc(S(=O)(=O)NC(C)C)cc2)cc1OC,-3.8,5.6,-3.8,2.4,-7.2,-0.6
CC(C)c1ccc(Nc2ncnc3c2nc2n3CCCC2)cc1,.,.,.,1.8,.,12.6
CCCC(=O)Nc1nc2c(s1)CC(C(C)(C)C)CC2 (configuration not stated),.,.,.,0.2,.,6.7
CC(C(=O)Nc1ccc(S(=O)(=O)N2CCCC2)cc1)N1CCc2ccccc2C1 (configuration not stated),7.8,-13.1,-7.4,-0.5,-186.9*,14.1
Cc1cc(OCC(O)CN2CCc3ccccc3C2)ccc1Cl (configuration not stated),1.3,16.2,9.5,-0.6,-79.8*,-1.0
N#Cc1nc(-c2ccccc2Cl)oc1NCC1CCCO1 (configuration not stated),?,-10.5,-14.0,-0.3,-72.4*,-29.1
O=C(NCc1ccccc1C(F)(F)F)C12CN(Cc3ccccc3)CC1C(c1ccc([N+](=O)[O-])cc1)=NO2 (configuration not stated),-5.9,17.2,-33.0,0.6,-118.1*,10.4
COc1ccc(/C=N/NC(=O)c2ccc(F)cc2)cc1CN1CCc2cc(OC)c(OC)cc2C1C (configuration not stated),2.4,-6.3,-91.0*,-0.3,-88.0*,8.8
SMILES,TRPV1 agonist,TRPV1 PAM,KCNH2 WT inh,TRPML1 agonist,KCNH2 3.1 block,TRPML1 inh
COc1ccc(C(OCC(O)CNC(C)c2ccccc2)c2ccc(OC)cc2)cc1 (configuration not stated),2.7,7.4,-13.6,0.7,-76.3*,14.7
CN(C)c1ccc(/C=C/c2ccnc3c(Cl)cccc23)cc1,.,.,.,54.2*,.,.
CC(=O)/C=C/c1ccc2c(c1)S(=O)(=O)N(C1CCCC1)[C@H]2CC(C)=O,.,.,.,0.2,.,.
Cc1ccc(NC(=O)CN(C)C(=O)c2cc3c(s2)CCCCC3)cc1,20.1,-17.2,-0.3,1.1,-37.4,-29.4
CC(=O)c1ccc(NC(=O)CSc2nccn2Cc2ccc3c(c2)OCO3)cc1,.,.,.,2.2,.,-1.9
CC(C)Oc1ccc(C(=O)Nc2cccc(S(=O)(=O)N3CCCC3)c2)cc1,.,.,14.6,1.2,-125.3*,102.2
O=C(NN=C1CCCC1)c1sc2ccccc2c1Cl,-3.8,1.2,10.2,0.6,0.9,8.1
NC(=S)N/N=C/c1cccc(/C=N/NC(N)=S)c1,-2.9,-9.1,-3.3,-0.6,-128.3*,0.9
Nc1ccc(-c2c3ccc(=O)cc-3oc3cc(O)ccc23)cc1C(=O)O,93.3*,-21.3,-4.2,65.2*,-5.7,-10.5
C[N+]1(CC(=O)c2ccc(O)c(O)c2)CCOCC1,.,.,.,-0.2,.,.
CSc1ncc(Cl)c(C(=O)Nc2ccc(S(=O)(=O)N3CCC(C)CC3)cc2)n1,.,.,.,-0.6,.,-18.4
CCC(Cc1ccccc1)NC(=O)c1csc2c1CCCCC2 (configuration not stated),.,.,.,0.6,.,-24.4
CSc1ccc(N2CCN(CCCNC(=O)Nc3ccccc3F)CC2)cc1,-14.5,12.2,38.0,0.4,-77.5*,-1.1
Cc1ccc(C)c(Cn2c3ccccc3c3cnn(CC(=O)NC4CCC(C)CC4)c(=O)c32)c1 (configuration not stated),.,.,.,0.6,.,5.4
CCCCOc1ccc(/C=N/NC(=O)c2nnn(-c3nonc3N)c2CN2CCCCCC2)cc1,.,.,-0.8,0.0,-80.5*,3.9
COc1ccc(CCNC(=O)C(=O)NCC(c2ccc3c(c2)OCO3)N2CCOCC2)cc1 (configuration not stated),.,.,.,0.2,.,-7.8
Cc1ccc(S(=O)(=O)N2CCN(C)CC2)c(C)c1N(C)S(=O)(=O)c1ccc(Cl)cc1,3.7,3.5,-4.4,0.3,-94.3*,14.3
CCOC(=O)c1[nH]c2ccc(C)cc2c1NC(=O)CN1CCCCC1,?,5.1,0.8,0.4,-0.5,1.7
O=C(CSc1ncc2c(n1)-c1ccccc1N(Cc1ccc(F)cc1)S2(=O)=O)c1ccc(Cl)cc1,.,.,.,0.9,.,27.1
N#C/C(=C\c1cn(Cc2ccc(C#N)cc2)c2ccccc12)C(=O)NCc1cccs1,-5.5,14.2,-26.3,1.2,-85.8*,-2.1
